Data taken from PubChem BioAssay AID1457 (National Center for Advancing Translational Sciences (NCATS), 2008).
Among all 210,000 compounds or so, about 730 (0.35%) were called active. Roughly 1% stayed inconclusive and do not appear here. The list comes from a sample in which actives are over-represented; it also holds similar structures and randomly drawn compounds. Unmarked numbers belong to inactive results. The call rests on the fitted dose curve; in most records, active means well fitted inhibition curve with a large enough effect; inconclusive means small, poorly fitted or top-dose-only effect; inactive means no such curve, though single readings can be large or run the other way.

Test: qHTS Assay for Identifying the Cell-Membrane Permeable IMPase Inhibitors: Potentiation with Lithium;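 further: IP1 builds up when IMPase is blocked and the TR-FRET signal falls; nearly all actives have a fitted effect of over 50% in size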;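 on activity, negative = IMPase inhibition: plate controls were basal vehicle for no effect and high inhibitor control for full effect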
Details: CHO-M1 cells, IP1 TR-FRET (IP-One), carbachol + lithium; series mostly up to 59.4 µM; activity, negative = IMPase inhibition: at the top concentration
Text: NIH Chemical Genomics Center [NCGC]
NIH Molecular Libraries Probe Production centers Network [MLPCN]
Assay Submitter (PI): Wei Zheng
Lithium has been widely used for the treatment of bipolar disorder. But lithium has a narrow therapeutic index and it can cause side effects such as thirst, weight gain, tremor, polyuria and memory problems. Although the mechanism for lithium action in treatment of bipolar disorder is still not fully understood, inhibition of inositol monophosphatase (IMPase) and the subsequent depletion of the inositol pool in living cells have been implicated as the primary therapeutic benefit of lithium therapy. Therefore, a selective IMPase inhibitor with reduced side effects might be a good drug candidate to replace lithium for the treatment of bipolar disorder. Several IMPase inhibitors have been discovered previously. However, they are not suitable for therapeutic use because of their poor cell membrane penetrability or oral bioavailability; the development of new cell-permeable IMPase inhibitors is needed.
IMPase catalyzes the hydrolysis of inositol-1-phosphate (IP1) to release free inositol. Binding of an agonist to a Gq coupled GPCR results in the activation of PLC, which hydrolyzes the PIP2 to form inositol-1,4,5-trisphosphate (IP3) and diacyl glycerol (DAG). While DAG activates protein kinase C (PKC), IP3 triggers the elevation of intracellular free Ca2+. The IP3 is very rapidly inactivated by hydrolysis to IP2, IP1 and then inositol by a series of enzymes including IMPase. Free inositols are used for synthesis of PI and thus start another inositol cycle.
To identify new cell-permeable IMPase inhibitors, we developed a cell-based IMPase assay in which the cytosolic IP1 is measured by a time-resolved fluorescence resonance energy transfer (TR-FRET) assay. In this assay, an IP1 specific antibody is used to detect the labeled IP1 tracer. When the cell lysate contains the elevated IP1 due to the inhibition of IMPase, the TR-FRET between the labeled antibody and IP1 tracer is disrupted resulting in a reduction in the total signal. Since the TR-FRET is used, this cell-based assay is a homogenous assay without cell wash and medium change that is suitable for assay miniaturization and HTS. In this particular assay, a small amount of lithium is added to potentiate the response of weak activators.
NCGC Assay Protocol Summary:
A Chinese hamster ovary (CHO) cell line stably expressing the M1 receptor (CHO-M1) was obtained from ATCC and maintained in F-12 Kaighn's media (Invitrogen, Carlsbad, CA) supplemented with 10 % FBS, 100 units/ml penicillin, 100 ug/ml streptomycin and 250 ug/ml geneticin at 37C, 5% CO2 in a humidified atmosphere. Before the assay, aliquots of cells were frozen and stored at -135C. The assay was performed in 1536-well format. Data are reported for both the ratio of the two emission wavelengths, and also for the component 'donor' channel, Em2=620. […] AC50 values were determined from concentration-response data modeled with the standard Hill equation.
(1) Frozen CHO-M1 cells were thaw, washed once with fresh media and resuspended in F12K media containing 10% FBS, 100 units/ml penicillin and 100 ug/ml streptomycin. Cells were plated at 4ul/well (2000 cells) in white, tissue culture treated 1536-well plates, and then cultured at 37C, 5 % CO2 for 16 to 30 hours.
(2) Add 23 nl/well of compound in DMSO solution. The final titration for each compound was between 0.6 nM and 46 uM.
(4) Incubation at 37C, 5 % CO2 for 30 min.
(5) Add 1 ul/well of d2-conjugated IP1 (d2-IP1) and 1 ul/well of Eu+ cryptate conjugated anti-IP1 antibody (Eu+-Ab) prepared in the cell lysis buffer, both from the IP-One kit (Cisbio, MA).
(6) Incubate at room temperature for 10 minutes.
(7) Detect the assay plate (Ex = 320, Em1 =665 and Em2 620) in a ViewLux plate reader.
Potency means the concentration at half of the fitted maximal effect.

SMILES	activity, negative = IMPase inhibition	Potency
CN(c1nc2ccccc2n2c(-c3ccco3)nnc12)S(=O)(=O)c1ccccc1		7.94 µM (active)
CC(N)(C(=O)O)c1ccc(-c2nn[nH]n2)cc1 (configuration not stated)	-8.09%	
CCCCC/C=C\C/C=C\C/C=C\CCCCCCC(N)=O	7.82%	
NC(=O)c1sc(-c2ccsc2)cc1N	-15.1%	
O=C(NCc1ccco1)O[C@@H]1C(=O)c2cc(Br)ccc2O[C@H]1c1ccc2c(c1)OCO2	7.71%	
CCCCC/C=C\C/C=C\CCCCCCCCCC(N)=O	4.61%	
COc1ccc2c(c1)O[C@@H](c1ccc3c(c1)OCO3)[C@H](OC(=O)NCc1ccco1)C2=O	-3.02%	
COc1cccc(Cn2c(=O)c(-c3ccccc3)nc3cnc(OC)nc32)c1	24.5%	
CCCCCCCC[C@@H](O)/C=C/C=C/C=C\[C@@H](O)CCCC(=O)O	6.73%	
CCOC(=O)C1=C(C)c2ccccc2OC1(C)C(=O)OCC (configuration not stated)	-2.23%	
CCOC(=O)c1c(-c2ccc(C)cc2C)csc1NC(=O)CSc1nnnn1C	9.77% [at 38.3 µM]	
CC1Cc2cc(/C(O)=C3\C(=O)C(=O)N(CCN4CCOCC4)C3c3ccccc3F)ccc2O1 (configuration not stated)		10 µM (active)
CCN(CC)CCN1C(=O)C(=O)/C(=C(/O)c2ccccc2)C1c1ccccc1F (configuration not stated)	5.01% [at 38.3 µM]	
CC(=O)Nc1cc2ccc(OC(C)=O)cc2oc1=O		8.91 µM (active)
CC(C)[C@@H]1NC(=O)[C@H](Cc2ccccc2)NC(=O)[C@@H](CC(=O)O)NC(=O)CNC(=O)[C@H](CCCNC(=N)N)NC1=O	7.05%	
CCOC(=O)c1ccc(NC2Nc3cc(C)nn3S2)cc1 (configuration not stated)		10 µM (active)
Cc1nnc(NC(=O)CSc2nc(C3CCCCC3)nc3ccccc23)s1		6.31 µM (active)
COC(=O)CSc1nc(C2CC2)nc2ccccc12	3.22% [at 38.3 µM]	
COc1ccc(-c2nc3cnc(N(C)C)nc3n(Cc3cccs3)c2=O)cc1	1.78%	
COc1ccc(-c2nc3c(c4c2C[C@H](c2ccccc2)OC4)CN(C(=O)c2ccco2)CC3)c(C)c1	4.59%	
C=CC1=C2C=C(C3CC3)N(C(CO)CO)C=C2C(=O)C(C)(OC(=O)c2ccco2)C1=O (configuration not stated)	3.61%	
CCOC(=O)Cn1c(N)c(C(=O)OC)sc1=S	-4.7% [at 38.3 µM]	
COc1cccc(Cn2c(=O)c(C)nc3cnc(Oc4ccccc4)nc32)c1	18.7%	
O=C(CSc1nc(C2CC2)nc2ccccc12)Nc1ccc2c(c1)OCCO2	18.1% [at 38.3 µM]	

SMILES	activity, negative = IMPase inhibition	Potency
COc1cccc(Cn2c(=O)c(-c3cc(F)cc(F)c3)nc3cnc(OC)nc32)c1	0.937%	
COC(=O)C1=C(C(=O)OC)[C@@H]2N(C)c3ccccc3[C@@]23C[C@@H](C(=O)OC)N(S(=O)(=O)c2ccc(Br)cc2)C3=N1	2.46%	
NNc1nnc(NN)c2ccccc12	11.6%	
COC(=O)C1=C(C(=O)OC)[C@@H]2N(C)c3ccccc3[C@@]23C[C@@H](C(=O)OC)N(C(=O)c2ccco2)C3=N1	-2.84%	
C[C@H]1Cc2c(COc3ccccc3)nc3c(c2CO1)CN(C(=O)Nc1cccc(C#N)c1)CC3	-3.57%	
C/C=C(\C)C(=O)OC1C(OC(=O)C2(C)OC2C)c2cc3ccc(=O)oc3cc2OC1(C)C (configuration not stated)	4.87%	
Cc1ccc(S(=O)(=O)N2CC(=O)Nc3ccccc32)cc1C	-2.99% [at 38.3 µM]	
COc1ccc(CC(=O)Nc2ccc(-c3nnc(-c4ccccc4)o3)cc2)cc1		10 µM (active)
CCOC(=O)c1c(NC(=O)CSc2nnc(Cc3csc(N)n3)n2C)sc(C)c1C	36% [at 38.3 µM]	
Cc1c(Cc2ccccc2)c(=O)oc2cc(OCC(N)=O)ccc12	-7.11%	
COC/C=C/C1=CC2=CC(=O)C(C)(OC(=O)CCC(=O)OC)C(=O)C2=CO1 (configuration not stated)	0.633%	
CC(C)(C)OC(=O)NCCCC1=CC2=CC(=O)C(C)(OC(=O)c3ccco3)C(=O)C2=CO1 (configuration not stated)	13.9%	
Brc1ccc(C2=NCCC(c3ccccc3)O2)cc1 (configuration not stated)	4.94%	
C[C@H]1Cc2c(COc3ccccc3)nc3c(c2CO1)CN(C(=O)NCc1ccco1)CC3	-2.19%	
CC1=C(/C=C/C(C)=C/C=C/C(C)=C/C=C/C=C(C)/C=C/C=C(C)/C=C/C(=O)[C@]2(C)C[C@@H](O)CC2(C)C)C(C)(C)C[C@H](O)C1	-2.06%	
O=C(Oc1ccccc1)Oc1ccc2c(c1)oc(=O)c1ccccc12		10 µM (active)
NC(=O)COc1ccc2c3c(c(=O)oc2c1)CCCCC3	17.5% [at 38.3 µM]	
CC[C@H](C)[C@@H](NC(=O)O[C@@H]1C(=O)c2cc(OC)ccc2O[C@H]1c1cccc(OC)c1)C(=O)OC	18.9%	
C#CCCOC(=O)N1C2=NC(C(=O)OC)=C(C(=O)OC)[C@@H]3N(C)c4ccc(OC)cc4[C@]23C[C@H]1C(=O)OC	-1.69%	
CCN1C(=O)N[C@@H](c2ccccc2)C(C(=O)OC)=C1C	-7.94%	
COC1(C2=NCCN2)COc2ccccc2O1 (configuration not stated)	5.3%	
C/C=C(\C)C(=O)O[C@H]1CC(C)=C2C(=O)C=C(C)C2[C@@H]2OC(=O)[C@@](C)(OC(=O)C=C(C)C)C21 (some centres not stated)	-1.2%	
COc1cccc(C2/C(=C(/O)c3ccncc3)C(=O)C(=O)N2CCCN(C)C)c1 (configuration not stated)	2.53% [at 38.3 µM]	
